Assay results taken from PubChem BioAssay (NCI).
Compounds without any hit were thinned out: in the full panel of roughly 83,000, 20% have a hit.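 Note: values are percent growth. 100 is the growth of untreated cells, values between 100 and 0 indicate rising inhibition; between -100 and 0 indicates cell death.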 Values without a mark were called inactive. Activity calls are given as the source filed them. The calls were made as follows: active = growth percent below 10; inactive = the rest.

Key:
Assay in all cases: NCI-60 one-dose screen, 48 h (100 = growth as untreated, 0 = no growth, -100 = all killed)
SK-MEL-2 melanoma = conditions: 10 µM unless noted
EKVX NSCLC = conditions: 10 µM unless noted
SN12C renal = conditions: 10 µM unless noted
UO-31 renal = conditions: 10 µM unless noted
TK-10 renal = conditions: 10 µM unless noted
ACHN renal = conditions: 10 µM unless noted
CAKI-1 renal = conditions: 10 µM unless noted
A498 renal = conditions: 10 µM unless noted
CCRF-CEM leukemia = conditions: 10 µM unless noted
MOLT-4 leukemia = conditions: 10 µM unless noted
SR leukemia = conditions: 10 µM unless noted
RPMI-8226 leukemia = conditions: 10 µM
OVCAR-8 ovarian = conditions: 10 µM unless noted
OVCAR-5 ovarian = conditions: 10 µM unless noted
OVCAR-4 ovarian = conditions: 10 µM unless noted
SK-OV-3 ovarian = conditions: 10 µM
IGROV1 ovarian = conditions: 10 µM unless noted
OVCAR-3 ovarian = conditions: 10 µM unless noted
HS 578T breast = conditions: 10 µM unless noted
NCI/ADR-RES ovarian = conditions: 10 µM unless noted

Row | SMILES | growth (SK-MEL-2 melanoma) | growth (EKVX NSCLC) | growth (SN12C renal) | growth (UO-31 renal) | growth (TK-10 renal) | growth (ACHN renal) | growth (CAKI-1 renal) | growth (A498 renal) | growth (CCRF-CEM leukemia) | growth (MOLT-4 leukemia) | growth (SR leukemia) | growth (RPMI-8226 leukemia) | growth (OVCAR-8 ovarian) | growth (OVCAR-5 ovarian) | growth (OVCAR-4 ovarian) | growth (SK-OV-3 ovarian) | growth (IGROV1 ovarian) | growth (OVCAR-3 ovarian) | growth (HS 578T breast) | growth (NCI/ADR-RES ovarian)
1 | Cc1nc2nc(C(F)(F)F)[nH]c2nc1C | 115% | 89.5% | 95.4% | 101% | 104% | 110% | 98.3% | 98.7% | 93.3% | 113% | 111% | 92.1% | 105% | 115% | 97.7% | 98.5% | 117% | 116% | 119% | 107%
2 | COc1cc(CNCCN2C(=O)c3ccc4c5c(ccc(c35)C2=O)C(=O)N(CCNCc2cc(OC)c(OC)c(OC)c2)C4=O)cc(OC)c1OC | -82.3% (active) | -42% (active) | -87.7% (active) | -70.2% (active) | -87.1% (active) | -92.2% (active) | -70% (active) | -92.7% (active) | -20.7% (active) | -4.82% (active) | 0.859% (active) | -25.5% (active) | -47.3% (active) | -78.7% (active) | -70.9% (active) | -96.9% (active) | -53.5% (active) | -99.1% (active) | -60.7% (active) | -20.2% (active)
3 | Cc1ccc(C2SCC(=O)N2NC(=O)c2[nH]c3ccc(F)cc3c2-c2ccccc2)cc1 (configuration not stated) | 97.6% | 84.4% | 95.8% | 75.1% | 108% | 89.9% | 77.1% | 86.5% | 89.1% | 69.2% | 76.1% | 86.7% | 92.1% | 99.9% | 79.7% | 107% | 88.4% | 92% | 95.3% | 92%
4 | COc1ccc(S(=O)(=O)c2ccc(C(N)=O)cc2)cc1NC(=O)c1[nH]c(C)c2c1CCCCC2=O | 74.1% | 75% | 76.7% | 78.5% | 81.1% | 101% | 93.4% | 11.1% | 56.6% | 49.4% | 50% | 46.9% | 74.5% | 68.7% | 51.1% | – | 64.9% | 48% | -2.07% (active) | 105%
5 | COc1ccccc1/C=C/C(=O)/C=C/c1ccccc1O | 72.5% | 46.2% | -18.7% (active) | -83.4% (active) | -0.117% (active) | -81.1% (active) | -62.5% (active) | 108% | -44.1% (active) | -26.3% (active) | -61.2% (active) | – | 2.91% (active) | -35% (active) | 12.6% | 88.9% | 5.17% (active) | -40.9% (active) | -40.9% (active) | -19.4% (active)
6 | CN1CCN(C)c2cncc(Br)c2C1=O | 118% | -82.7% (active) | 101% | 79.5% | 126% | 108% | -89.3% (active) | 85% | – | 98.5% | 84.1% | 93.8% | 102% | 104% | 115% | 101% | 108% | 109% | – | 98.3%
7 | COc1ccc(OC)c(/C=C2\Oc3cc(O)ccc3C2=O)c1 | 98.6% | 91.4% | 85.8% | 60.3% | 103% | 68.3% | 93.7% | – | 96.1% | 100% | 75.7% | 92.2% | 85.6% | 101% | 86.7% | – | 89.3% | 95.8% | 80.8% | 92.9%
8 | O=C(CCc1nnc2sc(-c3ccccc3)nn12)c1nc2ccccc2[nH]1 | 104% | 99.5% | 86.6% | 77.5% | 108% | 101% | 103% | 80.4% | – | 78.4% | 69.6% | – | 97.2% | 116% | 98.7% | 107% | 96.8% | 116% | 102% | 92.5%
